Compounds without any hit were thinned out: in the full panel of roughly 79,000, 15% have a hit. Unmarked numbers belong to inactive results. Calls of active or inactive are those of the source. No stated cut-off is given here; in the data, active means growth inhibition above about 70%; inactive means the rest. Where a SMILES comes first, the peptide text is derived from it. The star is where a group is joined. For = O=C*
Experiment: NCI Yeast Anticancer Drug Screen. Data for the bub3 strain (AID 167)
Settings: S. cerevisiae bub3 mutant strain, at 50.0 µM, stronger effect = higher value
Summary of the method: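 Inhibition values come from growth of compound-treated mutant yeast normalised to vehicle-treated controls.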

Compound	growth inhibition
C=C(Cl)/C(=C\Cl)CCC(Cl)C(C)C (stereo not given)	-15.3%
COC(=O)c1cc(NS(=O)(=O)c2ccc(N)cc2)cc(C(=O)OC)c1	-14.8%
O=c1c2cc(-c3ccccc3)sc2nc2n1N=C(c1ccccc1)CS2	-2.85%
COc1ncn(C2CC(OC(=O)c3ccc(C)cc3)C(COC(=O)c3ccc(C)cc3)O2)c(=O)n1 (stereo not given)	-0.6%
CCN1C(=O)N(C)C(O)c2c1nc1ccccn1c2=O (stereo not given)	-15.7%
O=C(CCc1cc(O)cc(O)c1)NCCc1cc(OCc2ccccc2)cc(OCc2ccccc2)c1	27.1%
Cc1cc(Cl)c(Cl)cc1NC(=O)c1ccc(Cl)c(Cl)c1	45.1%
O=C(NN=C1CCCCC1)NN=C1CCCCC1	-6.55%
CCOC(=O)c1cnc(=S)[nH]c1N	-3.15%
CCCC(C)c1ccc(C(=O)O)cc1 (stereo not given)	-18.1%
Clc1c(Cl)c(CBr)c(Cl)c(-c2c(Cl)c(Cl)c(Cl)c(CBr)c2Cl)c1Cl	2.45%
NC(Cc1cccc(F)c1)C(=O)O (stereo not given)	-9.1%
CC(=O)Nc1ccc(C(=O)N2C(=N)C(C#N)=C(O)/C2=C\c2ccc(Cl)c(Cl)c2)cc1	-20.8%
Cc1c([N+](=O)[O-])cc(C(C)(C)C)c(OC(=O)CCl)c1[N+](=O)[O-]	99.4% (active)
CCn1c(=O)c(C#N)c2n(CC)c3ccccc3n2c1=O	20.9%
O=C1C=C(Nc2ccc(Cl)cc2C(=O)c2ccccc2)c2ccccc2C1=O	-6.55%
c1ccc(-c2nc3ccccc3nc2-c2ccc(-c3nc4ccccc4nc3-c3ccccc3)cc2)cc1	1.85%
CSCCC(NC(=O)C(Cc1ccccc1)NC=O)C(=O)O (stereo not drawn) (For-Phe-Met-OH; configuration not given here)	19.4%
CCOc1ccc(CCC(=O)O)cc1	-6.1%
Cc1ccncc1.[O]=[Ge].[O]=[Ge].[O]=[Ge].[O]=[Ge].[O]=[Ge].[O]=[Ge][OH].[O]=[Ge][OH]	-24.8%

Compound	growth inhibition
C=C(C)C(=O)OCCn1c(=O)c2c(ncn2C)n(C)c1=O	-14.5%
O=C(Nc1cc(Cl)c(Cl)cc1Cl)OCc1ccc2c(c1)OCO2	-25.2%
Cc1ccc(S(=O)(=O)Nc2ccccc2-c2nc3c(Cl)ccc(Cl)c3c(=O)o2)cc1	-5.45%
CCCCCCCCCCCCSC(=O)NCCC	3.45%
CN(C)CCNc1ccc2nnn3c4ccccc4c(=O)c1c23	3%
COC(=O)c1cc(=O)c2c(=O)[nH]c(=O)[nH]c2[nH]1	-8.6%
O=C(O)c1c[nH]c2ccc([N+](=O)[O-])cc2c1=O	-14%
CCCCOC(=O)NC(=O)c1cc2cc(Br)cc(Br)c2oc1=O	-1.2%
N#Cc1cccc(NC(=O)c2ccc(C(=O)O)c(C(=O)c3ccc(C(=O)O)c(C(=O)Nc4cccc(C#N)c4)c3)c2)c1	2%
O=C1NC(=O)C2(CCCCCC2)N1	-4.1%
NC(C(=O)O)C1C=CCCC1 (stereo not given)	-27.2%
CN1CNC(=S)NC1	20.9%
COc1ccc(Cc2cc3c(cc2OCC(=O)N2CCOCC2)OCO3)cc1	20.4%
O=[N+]([O-])c1ccc(P(=O)(Nc2ccc3ccccc3c2)Nc2ccc3ccccc3c2)cc1	13.1%
O=C(Nc1cccc([N+](=O)[O-])c1)c1ccccc1Cl	12.9%
C1C2CC3CC1CC(c1nn4c(C56CC7CC(CC(C7)C5)C6)nnc4s1)(C2)C3	-12.4%
COC(=O)/C=C/c1ccc(OC)c(OC)c1	64.5%
COc1ccc(CSc2nc3ccccc3nc2-c2cccs2)cc1	-24.9%
CCOC(=O)C(/C=N/Nc1ccc([N+](=O)[O-])cc1[N+](=O)[O-])Oc1cccc(OC)c1 (stereo not given)	-8.75%
CCCCN(C)C(=O)C1=C(C)NC(C)=C(C(=O)N(C)CCCC)C1	-16.2%

Experiment: NCI Yeast Anticancer Drug Screen. Data for the mlh1 rad18 strain (AID 175)
Settings: S. cerevisiae mlh1 rad18 strain growth inhibition; at 50.0 µM; stronger effect = higher value
Summary of the method: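 Test agents were incubated with a yeast strain of defined genotype (DNA damage repair defect). Inhibition of growth was derived by comparison with vehicle-exposed cultures.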

Compound	growth inhibition
C=C(Cl)/C(=C\Cl)CCC(Cl)C(C)C (stereo not given)	4.25%
COC(=O)c1cc(NS(=O)(=O)c2ccc(N)cc2)cc(C(=O)OC)c1	-24.6%
O=c1c2cc(-c3ccccc3)sc2nc2n1N=C(c1ccccc1)CS2	-18.6%
COc1ncn(C2CC(OC(=O)c3ccc(C)cc3)C(COC(=O)c3ccc(C)cc3)O2)c(=O)n1 (stereo not given)	-3.05%
CCN1C(=O)N(C)C(O)c2c1nc1ccccn1c2=O (stereo not given)	-19.6%
O=C(CCc1cc(O)cc(O)c1)NCCc1cc(OCc2ccccc2)cc(OCc2ccccc2)c1	-42.6%
Cc1cc(Cl)c(Cl)cc1NC(=O)c1ccc(Cl)c(Cl)c1	5.2%
O=C(NN=C1CCCCC1)NN=C1CCCCC1	-0.4%
CCOC(=O)c1cnc(=S)[nH]c1N	-43.5%
CCCC(C)c1ccc(C(=O)O)cc1 (stereo not given)	20.9%
Clc1c(Cl)c(CBr)c(Cl)c(-c2c(Cl)c(Cl)c(Cl)c(CBr)c2Cl)c1Cl	-1.1%
NC(Cc1cccc(F)c1)C(=O)O (stereo not given)	10%
CC(=O)Nc1ccc(C(=O)N2C(=N)C(C#N)=C(O)/C2=C\c2ccc(Cl)c(Cl)c2)cc1	2.15%
Cc1c([N+](=O)[O-])cc(C(C)(C)C)c(OC(=O)CCl)c1[N+](=O)[O-]	99.5% (active)
CCn1c(=O)c(C#N)c2n(CC)c3ccccc3n2c1=O	30%
O=C1C=C(Nc2ccc(Cl)cc2C(=O)c2ccccc2)c2ccccc2C1=O	-2.9%
c1ccc(-c2nc3ccccc3nc2-c2ccc(-c3nc4ccccc4nc3-c3ccccc3)cc2)cc1	-18.8%
CSCCC(NC(=O)C(Cc1ccccc1)NC=O)C(=O)O (stereo not drawn) (For-Phe-Met-OH; configuration not given here)	-11.5%
CCOc1ccc(CCC(=O)O)cc1	12.1%
Cc1ccncc1.[O]=[Ge].[O]=[Ge].[O]=[Ge].[O]=[Ge].[O]=[Ge].[O]=[Ge][OH].[O]=[Ge][OH]	-30.1%

Compound	growth inhibition
C=C(C)C(=O)OCCn1c(=O)c2c(ncn2C)n(C)c1=O	5.55%
O=C(Nc1cc(Cl)c(Cl)cc1Cl)OCc1ccc2c(c1)OCO2	-14.6%
Cc1ccc(S(=O)(=O)Nc2ccccc2-c2nc3c(Cl)ccc(Cl)c3c(=O)o2)cc1	10.7%
CCCCCCCCCCCCSC(=O)NCCC	1.4%
CN(C)CCNc1ccc2nnn3c4ccccc4c(=O)c1c23	25.5%
COC(=O)c1cc(=O)c2c(=O)[nH]c(=O)[nH]c2[nH]1	3.65%
O=C(O)c1c[nH]c2ccc([N+](=O)[O-])cc2c1=O	-7.95%
CCCCOC(=O)NC(=O)c1cc2cc(Br)cc(Br)c2oc1=O	-17.2%
N#Cc1cccc(NC(=O)c2ccc(C(=O)O)c(C(=O)c3ccc(C(=O)O)c(C(=O)Nc4cccc(C#N)c4)c3)c2)c1	-20.8%
O=C1NC(=O)C2(CCCCCC2)N1	-26.7%
NC(C(=O)O)C1C=CCCC1 (stereo not given)	6.85%
CN1CNC(=S)NC1	15.2%
COc1ccc(Cc2cc3c(cc2OCC(=O)N2CCOCC2)OCO3)cc1	-3.3%
O=[N+]([O-])c1ccc(P(=O)(Nc2ccc3ccccc3c2)Nc2ccc3ccccc3c2)cc1	46.5%
O=C(Nc1cccc([N+](=O)[O-])c1)c1ccccc1Cl	8.75%
C1C2CC3CC1CC(c1nn4c(C56CC7CC(CC(C7)C5)C6)nnc4s1)(C2)C3	-17.9%
COC(=O)/C=C/c1ccc(OC)c(OC)c1	50%
COc1ccc(CSc2nc3ccccc3nc2-c2cccs2)cc1	-54.8%
CCOC(=O)C(/C=N/Nc1ccc([N+](=O)[O-])cc1[N+](=O)[O-])Oc1cccc(OC)c1 (stereo not given)	-1.55%
CCCCN(C)C(=O)C1=C(C)NC(C)=C(C(=O)N(C)CCCC)C1	-58%
